Source: PubChem BioAssay AID1159580 (chemical genetic matrix, 2015)
Hit rate of the full screen: of about 5,500 compounds, about 2,000 (36%) were called active. Roughly 18% stayed inconclusive and do not appear here. No stated cut-off is given here; in the data, active means normalized growth mostly below about 0.91 (no sharp cut-off); inconclusive means no clear call, values can overlap the other calls; inactive means mostly above about 0.92. The list shows a part of the results.

Assay: chemical genetic growth profiling, strain panel (AID 1159580);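 further: tested at 20 µM; growth read once vehicle control cultures reached saturation at 30 °C; 1 = growth at the plate median or of vehicle wells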
Conditions: growth OD
[1] = S. cerevisiae deletion strains, locus YDR150W, strain NUM1, stronger effect = lower value
[2] = S. cerevisiae deletion strains, locus YGR078C, strain PAC10, stronger effect = lower value
[3] = S. cerevisiae deletion strains, locus YGR229C, strain SMI1, stronger effect = lower value
[4] = S. cerevisiae deletion strains, locus YMR263W, strain SAP30, stronger effect = lower value
[5] = S. cerevisiae deletion strains, locus YMR307W, strain GAS1, stronger effect = lower value
[6] = S. cerevisiae deletion strains, locus YNL128W, strain TEP1, stronger effect = lower value
[7] = S. cerevisiae deletion strains, locus YNL153C, strain GIM3, stronger effect = lower value
[8] = S. cerevisiae deletion strains, locus YPL055C, strain LGE1, stronger effect = lower value
[9] = S. cerevisiae deletion strains, locus YAL013W, strain DEP1, stronger effect = lower value
[10] = S. cerevisiae deletion strains, locus YBR229C, strain ROT2, stronger effect = lower value
[11] = S. cerevisiae deletion strains, locus YCL061C, strain MRC1, stronger effect = lower value
[12] = S. cerevisiae deletion strains, locus YDL101C, strain DUN1, stronger effect = lower value
[13] = S. cerevisiae deletion strains, locus YDL134C, strain PPH21, stronger effect = lower value
[14] = S. cerevisiae deletion strains, locus YEL061C, strain CIN8, stronger effect = lower value
[15] = S. cerevisiae deletion strains, locus YHR030C, strain SLT2, stronger effect = lower value
[16] = S. cerevisiae deletion strains, locus YHR087W, strain rtc3, stronger effect = lower value
[17] = S. cerevisiae deletion strains, locus YJR043C, strain POL32, stronger effect = lower value
[18] = S. cerevisiae deletion strains, locus YJR075W, strain HOC1, stronger effect = lower value
[19] = S. cerevisiae deletion strains, locus YLR039C, strain RIC1, stronger effect = lower value
[20] = S. cerevisiae deletion strains, locus YLR058C, strain SHM2 (second series), stronger effect = lower value
[21] = S. cerevisiae deletion strains, locus YLR085C, strain ARP6, stronger effect = lower value
[22] = S. cerevisiae deletion strains, locus YLR262C, strain YPT6, stronger effect = lower value
[23] = S. cerevisiae deletion strains, locus YML094W, strain GIM5, stronger effect = lower value
[24] = S. cerevisiae deletion strains, locus YMR219W, strain ESC1, stronger effect = lower value
[25] = S. cerevisiae deletion strains, locus YNL298W, strain CLA4 (second series), stronger effect = lower value
[26] = S. cerevisiae deletion strains, locus YNL322C, strain KRE1, stronger effect = lower value
[27] = S. cerevisiae deletion strains, locus YNR030W, strain Alg12, stronger effect = lower value
[28] = S. cerevisiae deletion strains, locus YOL006C, strain TOP1, stronger effect = lower value
[29] = S. cerevisiae deletion strains, locus YPL241C, strain CIN2, stronger effect = lower value
[30] = S. cerevisiae deletion strains, locus YPR135W, strain CTF4, stronger effect = lower value

Measured: normalized growth

O=C1C2C=CC=CC2=NC(=S)N1CCN1CCC(=C(c2ccc(F)cc2)c2ccc(F)cc2)CC1 (configuration not stated)
active: [2] 0.857 | [3] 0.717 | [5] 0.707 | [7] 0.578 | S. cerevisiae deletion strains, locus YOR083W, strain WHI5 (second series), stronger effect = lower value 0.607
inactive: S. cerevisiae deletion strains, locus YAL040C, strain CLN3, stronger effect = lower value 0.896 | S. cerevisiae deletion strains, locus YCL061C, strain MRC1 (second series), stronger effect = lower value 1.01 | [1] 1 | S. cerevisiae deletion strains, locus YDR363W, strain ESC2, stronger effect = lower value 0.951 | S. cerevisiae deletion strains, locus YER002W, strain NOP16, stronger effect = lower value 1.04 | [4] 0.985 | [6] 1.06 | S. cerevisiae deletion strains, locus YNL197C, strain WHI3, stronger effect = lower value 1.08 | S. cerevisiae deletion strains, locus YNL224C, strain SQS1, stronger effect = lower value 1.02 | [8] 1.03

CCc1nnc(N=CNO)s1
active: [10] 0.846 | [14] 0.843 | [15] 0.573 | [16] 0.79 | S. cerevisiae deletion strains, locus YJL187C, strain SWE1, stronger effect = lower value 0.817 | [18] 0.809 | [23] 0.855 | [24] 0.879 | [25] 0.823 | [28] 0.465
inactive: [9] 0.956 | [11] 0.913 | [12] 0.932 | [13] 0.989 | [1] 0.978 | [2] 0.973 | [3] 0.992 | [17] 0.97 | [19] 0.967 | [20] 1 | [21] 0.803 | [22] 0.947 | [4] 0.968 | [7] 0.965 | [26] 1.01 | [27] 0.944 | [8] 0.909 | [29] 0.99 | [30] 0.795

CCOC(=O)c1ccc2nc(N=CNO)sc2c1
inactive: S. cerevisiae deletion strains, locus YAR019C, strain CDC15, stronger effect = lower value 0.948 | S. cerevisiae deletion strains, locus YBL105C, strain PKC1, stronger effect = lower value 0.94 | S. cerevisiae deletion strains, locus YBR135W, strain CKS1, stronger effect = lower value 0.947 | S. cerevisiae deletion strains, locus YBR136W, strain MEC1, stronger effect = lower value 0.951 | S. cerevisiae deletion strains, locus YBR160W, strain CDC28, stronger effect = lower value 0.954 | S. cerevisiae deletion strains, locus YDL017W, strain CDC7, stronger effect = lower value 0.953 | S. cerevisiae deletion strains, locus YDL028C, strain MPS1, stronger effect = lower value 0.956 | [12] 0.973 | S. cerevisiae deletion strains, locus YDL108W, strain KIN28, stronger effect = lower value 0.946 | S. cerevisiae deletion strains, locus YDL132W, strain cdc53, stronger effect = lower value 0.946 | S. cerevisiae deletion strains, locus YDL214C, strain PRR2, stronger effect = lower value 0.905 | S. cerevisiae deletion strains, locus YDR052C, strain DBF4, stronger effect = lower value 0.961 | S. cerevisiae deletion strains, locus YDR054C, strain cdc34, stronger effect = lower value 0.938 | S. cerevisiae deletion strains, locus YDR226W, strain ADK1, stronger effect = lower value 0.958 | S. cerevisiae deletion strains, locus YDR477W, strain SNF1, stronger effect = lower value 0.913 | S. cerevisiae deletion strains, locus YER123W, strain YCK3, stronger effect = lower value 0.864 | S. cerevisiae deletion strains, locus YER133W, strain GLC7, stronger effect = lower value 0.888 | S. cerevisiae deletion strains, locus YFL009W, strain cdc4, stronger effect = lower value 0.938 | S. cerevisiae deletion strains, locus YFL029C, strain CAK1, stronger effect = lower value 0.951 | S. cerevisiae deletion strains, locus YFR003C, strain YPI1, stronger effect = lower value 0.951 | S. cerevisiae deletion strains, locus YFR019W, strain FAB1, stronger effect = lower value 0.909 | S. cerevisiae deletion strains, locus YFR028C, strain CDC14, stronger effect = lower value 0.967 | S. cerevisiae deletion strains, locus YGR040W, strain KSS1, stronger effect = lower value 0.919 | S. cerevisiae deletion strains, locus YGR052W, strain FMP48, stronger effect = lower value 0.983 | S. cerevisiae deletion strains, locus YGR092W, strain DBF2, stronger effect = lower value 0.771 | [15] 0.961 | S. cerevisiae deletion strains, locus YHR079C, strain IRE1, stronger effect = lower value 0.964 | S. cerevisiae deletion strains, locus YHR082C, strain KSP1, stronger effect = lower value 0.986 | S. cerevisiae deletion strains, locus YHR205W, strain SCH9, stronger effect = lower value 0.886 | S. cerevisiae deletion strains, locus YIL147C, strain SLN1, stronger effect = lower value 0.945 | S. cerevisiae deletion strains, locus YJL095W, strain BCK1, stronger effect = lower value 0.977 | S. cerevisiae deletion strains, locus YJL128C, strain PBS2, stronger effect = lower value 0.94 | S. cerevisiae deletion strains, locus YJL157C, strain FAR1, stronger effect = lower value 0.881 | S. cerevisiae deletion strains, locus YJR016C, strain ILV3, stronger effect = lower value 0.948 | S. cerevisiae deletion strains, locus YJR066W, strain TOR1 (second series), stronger effect = lower value 0.717 | S. cerevisiae deletion strains, locus YJR066W, strain TOR1, stronger effect = lower value 0.995 | S. cerevisiae deletion strains, locus YKL048C, strain ELM1, stronger effect = lower value 0.955 | S. cerevisiae deletion strains, locus YKL067W, strain YNK1, stronger effect = lower value 0.915 | S. cerevisiae deletion strains, locus YKL101W, strain HSL1, stronger effect = lower value 0.907 | S. cerevisiae deletion strains, locus YKL193C, strain SDS22, stronger effect = lower value 0.955 | S. cerevisiae deletion strains, locus YKL203C, strain TOR2, stronger effect = lower value 0.958 | S. cerevisiae deletion strains, locus YLR113W, strain HOG1, stronger effect = lower value 0.988 | S. cerevisiae deletion strains, locus YLR133W, strain CKI1, stronger effect = lower value 0.922 | S. cerevisiae deletion strains, locus YLR403W, strain SFP1, stronger effect = lower value 0.879 | S. cerevisiae deletion strains, locus YML070W, strain DAK1, stronger effect = lower value 0.892 | S. cerevisiae deletion strains, locus YMR001C, strain CDC5, stronger effect = lower value 0.951 | S. cerevisiae deletion strains, locus YMR205C, strain PFK2 (second series), stronger effect = lower value 0.931 | S. cerevisiae deletion strains, locus YMR277W, strain FCP1, stronger effect = lower value 0.963 | S. cerevisiae deletion strains, locus YNL006W, strain LST8, stronger effect = lower value 0.945 | S. cerevisiae deletion strains, locus YNL020C, strain ARK1, stronger effect = lower value 0.911 | S. cerevisiae deletion strains, locus YNL161W, strain CBK1, stronger effect = lower value 0.951 | S. cerevisiae deletion strains, locus YNL183C, strain NPR1, stronger effect = lower value 1 | S. cerevisiae deletion strains, locus YNL207W, strain RIO2, stronger effect = lower value 0.949 | S. cerevisiae deletion strains, locus YNL222W, strain SSU72, stronger effect = lower value 0.952 | S. cerevisiae deletion strains, locus YNL307C, strain MCK1 (second series), stronger effect = lower value 0.926 | S. cerevisiae deletion strains, locus YOL078W, strain AVO1, stronger effect = lower value 0.958 | S. cerevisiae deletion strains, locus YOL136C, strain PFK27, stronger effect = lower value 0.892 | S. cerevisiae deletion strains, locus YOR061W, strain CKA2, stronger effect = lower value 0.894 | S. cerevisiae deletion strains, locus YOR119C, strain RIO1, stronger effect = lower value 0.908 | S. cerevisiae deletion strains, locus YOR231W, strain MKK1, stronger effect = lower value 0.938 | S. cerevisiae deletion strains, locus YOR329C, strain SCD5, stronger effect = lower value 0.947 | S. cerevisiae deletion strains, locus YPL031C, strain PHO85, stronger effect = lower value 0.867 | S. cerevisiae deletion strains, locus YPL153C, strain RAD53, stronger effect = lower value 0.88 | S. cerevisiae deletion strains, locus YPL204W, strain HRR25, stronger effect = lower value 0.889 | S. cerevisiae deletion strains, locus YPL209C, strain IPL1, stronger effect = lower value 0.947 | S. cerevisiae deletion strains, locus YPL256C, strain CLN2, stronger effect = lower value 1.02 | S. cerevisiae deletion strains, locus YPR025C, strain CCL1, stronger effect = lower value 0.95 | S. cerevisiae deletion strains, locus YPR106W, strain ISR1, stronger effect = lower value 0.968 | S. cerevisiae deletion strains, locus YPR111W, strain DBF20, stronger effect = lower value 0.963 | S. cerevisiae deletion strains, strain NNK1, stronger effect = lower value 0.96 | S. cerevisiae deletion strains, strain TSCII, stronger effect = lower value 0.952

CCOC(=O)Cc1csc(N=CNO)n1
inactive: [9] 1.01 | [10] 1.02 | [11] 1.01 | [12] 1 | [13] 1.02 | [1] 0.892 | [14] 1.01 | [2] 1.02 | [3] 0.997 | [15] 0.999 | [16] 1.04 | [17] 0.989 | [18] 1.05 | [19] 0.992 | [20] 1.02 | [21] 1.03 | [22] 0.951 | [23] 1.02 | [24] 1.02 | [4] 0.999 | [5] 1.03 | [6] 0.999 | [7] 1.01 | [25] 1.05 | [26] 1.01 | [27] 1.03 | [8] 1.02 | [29] 1.02 | [30] 1.04 | S. cerevisiae strains, strain wild type, stronger effect = lower value 1.03

Cc1oc(C(C)(C)C)cc1C(=O)Nc1ccc([N+](=O)[O-])cc1
active: [9] 0.903 | [1] 0.786 | [15] 0.584 | [19] 0.678 | [22] 0.786 | [25] 0.788 | [27] 0.816 | [8] 0.688 | [30] 0.484
inactive: [10] 0.976 | [11] 0.984 | [12] 1.03 | [14] 0.911 | [2] 0.98 | [16] 0.958 | [17] 0.966 | [18] 0.974 | [20] 0.992 | [21] 0.813 | [23] 0.873 | [24] 0.997 | [4] 0.943 | [5] 0.752 | [7] 0.998 | [26] 0.996 | [28] 0.88 | [29] 0.997
